From PubChem BioAssay
HP1b chromo inh: inhibitors of HP1-beta chromodomain binding to methylated histone tails | Potency, µM (highest dose often 114 µM), inactives show at the highest dose activity change, negative = inhibition, most hits filed as inhibitors | actives 0.56% (n = 390,000) | AlphaScreen HP1-beta / biotin-H3K9me3 peptide binding | AID 540317 | P83916; note: potency is the fitted concentration of half-maximal effect; nearly all actives have a fitted effect of over 70% in size
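Compound inhibition of the preformed complex between 50 nM HP1-beta and 50 nM biotinylated H3K9me3 peptide was read by AlphaScreen. Buffer was PBS pH 7.4 with 0.01% Tween-20. Incubations ran 30 min at room temperature, with 10 ug/mL donor/acceptor beads.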
PI5P4Ka inh: inhibitors of human PI5P4K alpha. PI5P4Kalpha enzyme, ADP-Glo luminescence, 60 min; active compounds read low. P48426. actives 1.2% (n = 330,000). max response, %. AID 652105; active = max response of -50% or lower; inconclusive = between -30% and -50%; inactive = -30% or higher; note: value at the top dose of about 77 µM; % is set by controls: 0 for no effect and ±100 for the full control effect
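Human PI5P4Kalpha with substrate in 0.038 M HEPES pH 7.4, 0.28 mM EGTA, 0.1% CHAPS, 5% DMSO; reaction started with 5 microM ATP (final), 60 min at room temperature. ADP formed read by ADP-Glo luminescence.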
G9a inh: blocks human histone lysine methyltransferase G9a; G9a H3K9 monomethylation, AlphaScreen, 2 h; Potency, µM (top dose mostly 102 µM), without a hit: top-dose activity, negative = inhibition, usual class: inhibitors; actives 8.8% (n = 350,000); note: potency is the fitted concentration of half-maximal effect; % is set by controls: 0 for no effect and ±100 for the full control effect; nearly all actives have a fitted effect of over 75% in size
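Methyltransferase reactions run at room temperature for 2 h (20 nM enzyme, 500 nM biotin-H3K9 peptide, 20 uM SAM) after a 15 min compound preincubation; product detected by AlphaScreen beads and anti-H3K9me1 antibody.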
PLK1 PBD inh: blocks phosphopeptide binding to human PLK1 polo-box domain; P53350; Plk1 PBD binding of FITC phosphopeptide, fluorescence polarization; Potency, µM, for the others: max response, negative = inhibition, actives largely listed as inhibitors; actives 2.8% (n = 360,000); AID 720504; note: potency is the fitted concentration of half-maximal effect; series mostly up to about 57 µM; % is set by controls: 0 for no effect and ±100 for the full control effect; nearly all actives have a fitted effect of over 65% in size
JMJD2A Tudor: JMJD2A Tudor domain (human) inhibition. O75164. AlphaScreen JMJD2A-Tudor / H3K4me3 peptide binding. Potency, µM (titrated, usually from 114 µM), without a hit: top-dose activity change, negative = inhibition, actives largely listed as inhibitors. actives 4.4% (n = 390,000). AID 504339; note: potency is the fitted concentration of half-maximal effect; % is set by controls: 0 for no effect and ±100 for the full control effect; nearly all actives have a fitted effect of over 50% in size
Target sequence (O75164 whole entry, looked up, the tested form may be a part): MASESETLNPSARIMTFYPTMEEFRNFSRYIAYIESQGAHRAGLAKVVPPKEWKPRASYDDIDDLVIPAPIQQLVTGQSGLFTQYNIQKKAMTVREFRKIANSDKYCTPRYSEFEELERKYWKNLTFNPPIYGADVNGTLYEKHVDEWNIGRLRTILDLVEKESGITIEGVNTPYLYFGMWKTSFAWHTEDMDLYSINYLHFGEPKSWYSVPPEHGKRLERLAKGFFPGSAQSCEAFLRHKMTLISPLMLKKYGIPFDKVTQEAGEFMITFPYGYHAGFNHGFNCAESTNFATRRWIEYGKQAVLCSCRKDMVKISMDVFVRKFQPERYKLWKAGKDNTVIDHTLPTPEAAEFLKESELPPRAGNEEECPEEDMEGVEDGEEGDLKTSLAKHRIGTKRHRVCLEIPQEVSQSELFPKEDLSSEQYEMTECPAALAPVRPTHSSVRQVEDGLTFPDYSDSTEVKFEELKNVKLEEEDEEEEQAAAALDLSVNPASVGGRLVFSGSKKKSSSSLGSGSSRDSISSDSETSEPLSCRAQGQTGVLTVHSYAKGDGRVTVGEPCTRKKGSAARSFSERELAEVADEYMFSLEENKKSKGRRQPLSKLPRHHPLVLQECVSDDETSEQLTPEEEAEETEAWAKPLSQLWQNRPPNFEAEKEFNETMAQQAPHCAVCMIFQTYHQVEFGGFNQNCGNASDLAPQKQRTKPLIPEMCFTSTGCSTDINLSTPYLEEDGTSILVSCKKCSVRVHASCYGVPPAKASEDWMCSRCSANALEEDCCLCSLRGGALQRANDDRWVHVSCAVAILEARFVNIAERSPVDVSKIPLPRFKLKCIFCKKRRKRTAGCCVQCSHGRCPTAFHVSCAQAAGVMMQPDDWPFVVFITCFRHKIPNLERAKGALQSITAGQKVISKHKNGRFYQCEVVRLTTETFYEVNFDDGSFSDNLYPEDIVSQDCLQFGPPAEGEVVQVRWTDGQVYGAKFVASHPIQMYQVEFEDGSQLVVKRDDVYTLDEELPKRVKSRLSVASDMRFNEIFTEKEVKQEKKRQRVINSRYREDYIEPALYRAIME
BAZ2B block: blocks human BAZ2B. Q9UIF8. AlphaScreen BAZ2B-H3K14Ac peptide displacement. Potency, µM (doses to about 114 µM), for inactives: top-dose activity change, negative = inhibition, usual class: inhibitors. actives 4.4% (n = 360,000). AID 504333; note: potency is the fitted concentration of half-maximal effect; % is set by controls: 0 for no effect and ±100 for the full control effect; nearly all actives have a fitted effect of over 60% in size
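Compounds, titrated to a top concentration of 110 uM, were incubated 30 min at room temperature with preformed BAZ2B/acetyl-K14 H3 peptide complex (50 nM each). Proximity signal was measured by AlphaScreen after 20 min with beads.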
* marks the source's active call; other numbers are inactive results; [ ] = remark or other dose. This is a sample that favours compounds with a hit; in the whole collection about 12% have one here. Unless noted, calls come from the whole dose curve; as a rule, active = well fitted curve in the direction sought with a large enough effect; inconclusive = small, poorly fitted or top-dose-only effect, or another doubt; inactive = no such curve, though single readings can be large; an effect the other way counts as inactive or inconclusive.

For N#C/C(=C\C=C\c1ccccc1[N+](=O)[O-])c1nc(-c2ccc3c(c2)OCO3)cs1 the results were HP1b chromo inh -14%, G9a inh -8%[59 µM], PLK1 PBD inh -1%, JMJD2A Tudor -19% and BAZ2B block -8%.
For CS(=O)(=O)Nc1cccc(C2=NN(S(=O)(=O)c3ccccc3)C(c3ccco3)C2)c1 (stereo not drawn) the results were HP1b chromo inh inconclusive, PI5P4Ka inh -11, G9a inh 50µM*, PLK1 PBD inh 30µM*, JMJD2A Tudor inconclusive and BAZ2B block -21%.
Screening O=C(COC(=O)CCc1nc2ccccc2s1)Nc1ncc(Cl)cc1Cl returned HP1b chromo inh 21%, PI5P4Ka inh -25, G9a inh 45µM*, PLK1 PBD inh -10%, JMJD2A Tudor -23% and BAZ2B block inconclusive.
`CCCCCCCCCCCCCC[N+](C)(C)Cc1ccccc1` gave G9a inh -31%[12.7 µM].
`CCC1CC=CC2C1C(=O)N(Cc1ccccc1)C2c1ccc(OC)c(Cl)c1` (stereo not drawn) gave HP1b chromo inh 43% and JMJD2A Tudor 7%.
CC(C)(C)c1cc(=O)n(-c2ccccc2)[nH]1 was read as HP1b chromo inh 24%, PI5P4Ka inh -3, G9a inh 45µM*, PLK1 PBD inh -8%, JMJD2A Tudor -11% and BAZ2B block inconclusive.
`O=C(CN1CCOCC1)NCc1cc([N+](=O)[O-])ccc1O` gave HP1b chromo inh 35%, PI5P4Ka inh -1, G9a inh 0%[0.501 µM], PLK1 PBD inh 8%, JMJD2A Tudor -1% and BAZ2B block 5%.
Screening C=CCNC(=O)c1ccccc1NC(=O)c1ccccc1SC returned HP1b chromo inh 31%, PI5P4Ka inh 4, PLK1 PBD inh -16%, JMJD2A Tudor -8% and BAZ2B block 3%.
COCCN(CCOC)c1ncnc2c1c(-c1ccccc1)cn2-c1ccc(C)c(Cl)c1 was read as HP1b chromo inh 27%, G9a inh -34%[59 µM], JMJD2A Tudor -24% and BAZ2B block inconclusive.
Screening CC1CC(N(C(=O)c2ccco2)c2ccccc2)c2ccccc2N1C(=O)c1ccco1 (stereo not drawn) returned HP1b chromo inh -9%, G9a inh -37%[59 µM], PLK1 PBD inh -11%, JMJD2A Tudor -32% and BAZ2B block -3%.
For O=C(CCNS(=O)(=O)c1ccc2c(c1)CCN2C(=O)C1CC1)N1CCN(c2ccc(F)cc2)CC1 the results were HP1b chromo inh 5%[57 µM], G9a inh 6%[59 µM], JMJD2A Tudor 45µM* and BAZ2B block -8%.
Cc1ccc(F)cc1C(=O)N1CCOCC1c1cc(C(=O)Nc2ccccc2)no1 (stereo not drawn) was read as PI5P4Ka inh -6 and PLK1 PBD inh -2%.
`O=C(CCl)c1ccc2[nH]c(=O)oc2c1` gave HP1b chromo inh 47%, PI5P4Ka inh -23, G9a inh 45µM*, PLK1 PBD inh 7.5µM*, JMJD2A Tudor -23% and BAZ2B block inconclusive.
COc1ccc(C2Nc3ccccc3C(=O)N2Cc2ccccc2)cc1COc1cccc(C(F)(F)F)c1 (stereo not drawn) was read as JMJD2A Tudor -12%.
COc1ccc(NC(=O)C2=C(C)Nc3ncnn3C2c2ccccn2)cc1 (stereo not drawn) was read as HP1b chromo inh -1%[57 µM], G9a inh inconclusive, JMJD2A Tudor 89µM* and BAZ2B block inconclusive.
`Cc1cc(C(=O)NNc2ccc(F)cc2F)no1` gave HP1b chromo inh 47%, PI5P4Ka inh 4, G9a inh -103%[59 µM], PLK1 PBD inh 0%, JMJD2A Tudor 8% and BAZ2B block 0%.
